# Reference: the antibiotic and cytotoxicity screens of Wong et al. (2023)
# Screen size: about 39,000 compounds; about 1,500 (3.8%) were called active. The full list was thinned out, with actives kept by preference.
# Tested on: HSkMC (human skeletal muscle cells)
# Assay: cytotoxicity call (relative viability < 0.9)
# Conditions: 10 µM
row,Structure (SMILES),cytotoxicity call
1,O=C(NO)c1cccc(C(=O)N/N=C/[C@@H](O)[C@@H](O)[C@H](O)[C@H](O)CO)c1,inactive
2,O=C1O[C@@H](c2ccccc2)[C@@H](c2ccccc2)N2[C@@H](c3ccc(OCCO)cc3)[C@]3(C(=O)Nc4ccccc43)[C@@H](C(=O)N3CCCCCCC3)[C@H]12,inactive
3,COc1ccc(NC(=O)Nc2ccc3c(c2)C(=O)N([C@H](C)CO)C[C@@H](C)[C@@H](CN(C)Cc2ccc(C(F)(F)F)cc2)O3)cc1,inactive
4,COc1ccc2c3c([nH]c2c1)[C@H](CO)N(C[C@]13CCN(CC1)S(=O)(=O)c1cn(cn1)C)C(=O)Nc1ccc(cc1)F,inactive
5,C[C@@H]1CN([C@H](C)CO)C(=O)Cc2cc(NC(=O)Nc3ccc(F)cc3)ccc2O[C@@H]1CN(C)CC1CCCCC1,active
6,C=CC[C@H](CC(=O)N(CCO)Cc1ccccc1)C(=O)N[C@@H](COC(=O)[C@@H](CC=C)Cc1ccc(F)cc1)Cc1c[nH]c2ccccc12,active
7,C[C@@H]1CCCCO[C@H](CN(C)C(=O)Nc2ccc(C(F)(F)F)cc2)[C@@H](C)CN([C@@H](C)CO)C(=O)c2cc(NS(=O)(=O)c3ccc(Cl)cc3)ccc2O1,active
8,CNc1ncnc2c1ncn2[C@@H]1O[C@H](CO)[C@@H](O)[C@H]1O,inactive
9,COc1cc(C(=O)OCCN2CCN(CCOC(=O)c3cc(OC)c(OC)c(OC)c3)CC2)cc(OC)c1OC,inactive
10,C[C@@H]1CCCCO[C@@H](CN(C)Cc2ccc3c(c2)OCO3)[C@H](C)CN([C@H](C)CO)C(=O)c2cc(NC(=O)Nc3ccc(C(F)(F)F)cc3)ccc2O1,active
11,COc1ccc2c(-c3ccc(Cl)cc3)c(C)oc2c1,inactive
12,C[C@H]1CN([C@@H](C)CO)C(=O)Cc2cc(NC(=O)Nc3cccc4ccccc34)ccc2O[C@@H]1CN(C)Cc1ccc(C(F)(F)F)cc1,inactive
13,COc1ccc(NC(=O)N(C)C[C@@H]2Oc3ccc(NC(=O)CCCCCC(=O)Nc4ccccc4N)cc3C(=O)N([C@H](C)CO)C[C@@H]2C)cc1,inactive
14,C[C@@H]1CN([C@H](C)CO)C(=O)c2cc(NC(=O)Nc3ccc4c(c3)OCO4)ccc2O[C@@H]1CN(C)C(=O)Nc1cccc2ccccc12,active
15,COc1ccc(S(=O)(=O)N(C)C[C@H]2OCCCC[C@@H](C)Oc3ccc(NC(=O)c4ccccc4)cc3C(=O)N([C@H](C)CO)C[C@@H]2C)cc1,inactive
16,COc1ccc(S(=O)(=O)N[C@H]2CC[C@@H](CC(=O)N3CCN(c4ccccc4)CC3)O[C@@H]2CO)cc1,inactive
17,COc1ccc(S(=O)(=O)Nc2ccc3c(c2)C(=O)N([C@@H](C)CO)C[C@H](C)[C@@H](CN(C)C(=O)Nc2ccc(F)cc2)OCCCC[C@H](C)O3)cc1,inactive
18,C[C@@H]1CN([C@H](C)CO[Si](C)(C)C(C)(C)C)C(=O)c2cc(NC(=O)C3CCCCC3)ccc2O[C@H]1CN(C)C(=O)c1ccc(Cl)cc1,inactive
19,C[C@@H]1CN([C@@H](C)CO)C(=O)c2cc(NS(=O)(=O)c3ccc(Cl)cc3)ccc2O[C@@H](C)CCCCO[C@@H]1CN(C)C(=O)Nc1ccc(C(F)(F)F)cc1,inactive

row,Structure (SMILES),cytotoxicity call
1,CNC(=O)CN1CCN2CCN(CC(=O)NC)CC(=O)[O][Gd]([O]C(=O)C2)[O]C(=O)C1,inactive
2,C[C@@H]1CCCCO[C@@H](CN(C)C(=O)Nc2cccc3ccccc23)[C@H](C)CN([C@H](C)CO)C(=O)c2cc(NS(=O)(=O)c3cn(C)cn3)ccc2O1,inactive
3,CCCCCCCCNC(C)C(O)c1ccc(SC(C)C)cc1 (stereo unspecified),active
4,C[C@@H]1CCCCO[C@@H](CN(C)C)[C@@H](C)CN([C@H](C)CO)C(=O)c2cc(NC(=O)Nc3ccc(C(F)(F)F)cc3)ccc2O1,inactive
5,C[C@@H]1CN([C@H](C)CO)C(=O)Cc2cc(NS(=O)(=O)c3cn(C)cn3)ccc2O[C@H]1CN(C)C(=O)Nc1ccc(F)cc1,inactive
6,C[C@@H]1CCCCO[C@H](CN(C)C(=O)c2ccncc2)[C@@H](C)CN([C@H](C)CO)C(=O)c2cc(NC(=O)CCCCCC(=O)Nc3ccccc3N)ccc2O1,inactive
7,C[C@@H]1CN([C@H](C)CO)C(=O)Cc2cc(NC(=O)NC3CCCCC3)ccc2O[C@H]1CN(C)Cc1ccc(Cl)c(Cl)c1,active
8,CC(C)NC(=O)N(C)C[C@H]1Oc2c(NC(=O)C3CCOCC3)cccc2C(=O)N([C@@H](C)CO)C[C@H]1C,inactive
9,CCCNC(=O)N1C[C@@H](C)[C@@H](OC)CN(C)C(=O)c2ccc(NS(=O)(=O)CC(F)(F)F)cc2OC[C@@H]1C,inactive
10,C[C@@H]1CN([C@@H](C)CO)C(=O)Cc2cc(NS(=O)(=O)c3ccccc3)ccc2O[C@@H]1CN(C)CC1CC1,inactive
11,C[C@H]1CN([C@@H](C)CO)C(=O)Cc2cc(NC(=O)Nc3ccc(C(F)(F)F)cc3)ccc2O[C@@H]1CN(C)C(=O)Nc1ccc(C(F)(F)F)cc1,inactive
12,C[C@@H]1CCCCO[C@@H](CN(C)S(=O)(=O)c2ccccc2)[C@H](C)CN([C@@H](C)CO)C(=O)c2cc(NS(=O)(=O)c3cn(C)cn3)ccc2O1,inactive
13,CN(C)CC[C@H](CSc1ccccc1)Nc1ccc(S(=O)(=O)NC(=O)c2ccc(N3CCN(Cc4ccccc4-c4ccc(Cl)cc4)CC3)cc2)cc1[N+](=O)[O-],inactive
14,C[C@H](CO)N1C[C@H](C)[C@@H](CN(C)Cc2ccccc2)OCCCC[C@H](C)Oc2ccc(NC(=O)Nc3ccc(C(F)(F)F)cc3)cc2C1=O,active
15,Cn1cc(S(=O)(=O)N2CCN(c3ccc(F)cc3)CC2)c(=O)n(C)c1=O,inactive
16,FC(F)(F)c1cc(NC(=S)Nc2ccc(Br)cc2-c2nn[nH]n2)cc(C(F)(F)F)c1,active
17,COc1cc(OC)cc(C(=O)Nc2nc(-c3ccc4c(c3)CCN4C(=O)CN3CCOCC3)cs2)c1,inactive
18,C[C@H]1CN([C@@H](C)CO)C(=O)c2cccc(NC(=O)C3CCCCC3)c2O[C@@H]1CN(C)Cc1ccc(Cl)c(Cl)c1,inactive
19,CC(C)NC(=O)Nc1ccc2c(c1)CC(=O)N([C@@H](C)CO)C[C@@H](C)[C@H](CN(C)S(=O)(=O)c1ccc(Cl)cc1)O2,inactive

row,Structure (SMILES),cytotoxicity call
1,C=CCOC(=O)[C@H]1[C@@H]2C(=O)O[C@@H](c3ccccc3)[C@@H](c3ccccc3)N2[C@@H](c2ccc(OCCOC(=O)[C@@H]3C[C@@H]4C(=O)N[C@@H](CCCC[N+](C)(C)C)C(=O)N4[C@@H]3c3cccc(OCCO)c3)cc2)[C@]12C(=O)Nc1ccc(I)cc12,inactive
2,CCn1cc(-c2ccnc3[nH]c(-c4cccc(CN(C)C)c4)cc23)c(-c2ccc(NC(=O)N(C)C)cc2)n1,active
3,O=C(Nc1ccc(-c2nc3ccc(NC(=O)c4ccc(Cl)cc4)cc3[nH]2)cc1)c1ccc(Cl)cc1,active
4,COc1ccc(NC(=O)N(C)C[C@@H]2OCCCC[C@@H](C)Oc3ccc(NS(=O)(=O)c4ccccc4)cc3C(=O)N([C@@H](C)CO)C[C@H]2C)cc1,inactive
5,C[C@@H]1CCCCO[C@H](CN(C)Cc2ccc(C(=O)O)cc2)[C@H](C)CN([C@H](C)CO)C(=O)c2cc(NC(=O)c3ccccc3)ccc2O1,inactive
6,C[C@@H]1CN([C@@H](C)CO)C(=O)c2cc(NS(=O)(=O)c3ccc(Cl)cc3)ccc2O[C@@H](C)CCCCO[C@H]1CN(C)S(=O)(=O)c1ccc(F)cc1,inactive
7,CC(C)NC(=O)N(C)C[C@H]1Oc2ccc(NC(=O)NC3CCCCC3)cc2C(=O)N([C@@H](C)CO)C[C@H]1C,inactive
8,O=C(CS)NCCCCCNC(=O)[C@@H]1C[C@@H]2C(=O)N[C@@H](Cc3ccccc3)C(=O)N2[C@@H]1c1ccc(O)cc1,inactive
9,Oc1ccc([C@@H]2C=CCC2)cc1,inactive
10,C[C@H]1O[C@@H](O[C@H]2[C@@H](O)[C@@H](O)[C@@H](O[C@H]3CC[C@]4(C)[C@H]5CC=C6[C@H]7CC(C)(C)[C@H]8C[C@]7(C(=O)O8)[C@@H](O)C[C@]6(C)[C@@]5(C)CC[C@H]4C3(C)C)O[C@@H]2CO)[C@@H](O)[C@@H](O[C@H]2OC[C@@H](O)[C@@H](O)[C@@H]2O)[C@@H]1O,inactive
11,CC(C)NC(=O)N(C)C[C@@H]1OCCCC[C@@H](C)Oc2ccc(NS(=O)(=O)c3cn(C)cn3)cc2C(=O)N([C@@H](C)CO)C[C@H]1C,inactive
12,CCCN(C)C[C@@H]1OCCCC[C@@H](C)Oc2ccc(NC(=O)Nc3ccc(OC)cc3)cc2C(=O)N([C@H](C)CO)C[C@@H]1C,inactive
13,O=C(C[C@@H]1C[C@H]2c3cc(NC(=O)Nc4ccc(C(F)(F)F)cc4)ccc3O[C@H]2[C@@H](CO)O1)NCc1cc(F)ccc1F,inactive
14,C[C@@H]1CN([C@H](C)CO)C(=O)c2cccc(NC(=O)Nc3ccccc3)c2O[C@@H]1CN(C)Cc1ccc(C(=O)Nc2ccccc2N)cc1,inactive
15,C[C@H]1CN([C@@H](C)CO)C(=O)Cc2cc(NC(=O)CCN3CCOCC3)ccc2O[C@@H]1CN(C)Cc1ccc(C(=O)Nc2ccccc2N)cc1,inactive
16,C[C@@H]1CN([C@H](C)CO)S(=O)(=O)c2ccc(C3=CCCC3)cc2O[C@H]1CN(C)S(=O)(=O)c1ccc(F)cc1,inactive
17,CC1(C)CC(=O)c2c(C(F)(F)F)nn(-c3ccc(C(N)=O)c(N[C@H]4CC[C@H](OC(=O)CN)CC4)c3)c2C1,active
18,CC(C)NC(=O)Nc1ccc2c(c1)CC(=O)N([C@@H](C)CO)C[C@@H](C)[C@H](CN(C)Cc1ccc(Oc3ccccc3)cc1)O2,inactive
